Measurements reported in article PMC4336329 (PLoS ONE, 2015).
Out of some 310,000 compounds screened, about 14,000 (4.5%) showed an effect of 50% or more. Effects have a minus sign here. Only a selection was taken, and strong results are over-represented in it overall.

Target: human ether-à-go-go-related gene (hERG) potassium channel (human, UniProt Q12809)
Assay: primary screen, population patch clamp on CHO cells stably expressing hERG; higher = less effect of the substance
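Further: peak tail current of the secondary pulse compared with the same well before compound.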

Chain of human ether-à-go-go-related gene (hERG) potassium channel (Q12809 whole entry, looked up): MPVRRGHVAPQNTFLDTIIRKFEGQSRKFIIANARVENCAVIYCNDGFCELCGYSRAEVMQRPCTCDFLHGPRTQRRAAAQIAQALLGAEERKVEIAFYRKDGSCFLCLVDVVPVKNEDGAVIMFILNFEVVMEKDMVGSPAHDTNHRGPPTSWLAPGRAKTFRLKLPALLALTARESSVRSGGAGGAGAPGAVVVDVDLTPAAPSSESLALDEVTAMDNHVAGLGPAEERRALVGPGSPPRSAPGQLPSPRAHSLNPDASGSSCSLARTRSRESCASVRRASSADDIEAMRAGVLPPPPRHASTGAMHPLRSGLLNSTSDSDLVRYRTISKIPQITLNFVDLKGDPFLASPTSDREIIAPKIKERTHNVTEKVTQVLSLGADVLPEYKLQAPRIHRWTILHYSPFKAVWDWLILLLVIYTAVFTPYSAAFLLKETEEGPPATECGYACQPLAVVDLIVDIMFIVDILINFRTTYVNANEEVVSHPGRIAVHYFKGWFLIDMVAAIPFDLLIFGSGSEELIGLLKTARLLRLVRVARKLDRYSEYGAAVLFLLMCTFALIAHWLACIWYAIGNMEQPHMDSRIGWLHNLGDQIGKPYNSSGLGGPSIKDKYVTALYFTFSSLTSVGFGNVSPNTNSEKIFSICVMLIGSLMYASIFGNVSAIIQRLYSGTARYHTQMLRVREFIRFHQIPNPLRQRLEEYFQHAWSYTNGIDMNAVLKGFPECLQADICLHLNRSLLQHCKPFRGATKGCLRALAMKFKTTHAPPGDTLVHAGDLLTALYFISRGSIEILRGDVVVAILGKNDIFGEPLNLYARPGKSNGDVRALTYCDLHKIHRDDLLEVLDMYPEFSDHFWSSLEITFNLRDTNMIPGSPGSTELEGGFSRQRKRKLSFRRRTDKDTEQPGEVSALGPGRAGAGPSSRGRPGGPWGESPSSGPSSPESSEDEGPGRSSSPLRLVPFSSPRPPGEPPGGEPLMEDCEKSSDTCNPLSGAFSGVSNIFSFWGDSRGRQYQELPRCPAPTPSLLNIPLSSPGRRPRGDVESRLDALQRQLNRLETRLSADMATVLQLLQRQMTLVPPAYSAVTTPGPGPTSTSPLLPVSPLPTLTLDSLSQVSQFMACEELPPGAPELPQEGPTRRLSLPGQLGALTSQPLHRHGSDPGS

SMILES	hERG current change (%, negative = inhibition) at 10uM [%]
COc1cc(/C=C/C(=O)OCC(=O)N2CCN(C(=O)c3ccco3)CC2)ccc1O	2.55
CCOc1ccc(NC(=O)CSc2nc(=O)n(Cc3cccnc3)c3c2CCC3)cc1	-8.74
C[C@]12CC[C@@H]3c4ccc(O)c(O)c4CC[C@H]3[C@@H]1CC[C@@H]2O	15.4
CN(C)CCNC(=O)COc1ccc(Cl)cc1Cl	-18.2
CC(=O)Nc1ccc(S(=O)(=O)N2CCC(n3cnc4cc(F)ccc43)CC2)cc1	-65.7
C=CCn1c(SCC(=O)Nc2cc(C)c(Cl)cc2OC)nnc1-c1ccco1	-23.6
CCOc1cccc2sc(N(CCN(CC)CC)C(=O)c3cccc(N4C(=O)CCC4=O)c3)nc12.Cl	-68.4
O=C(c1csc2c1CCCC2)N1CCN(c2ccccc2)CC1	-14.8
CCNC(=O)NC(=O)C(C)N1C(=O)NC(c2ccccc2)(c2ccccc2)C1=O (stereo not drawn)	-43.6
N#C/C(=C\c1ccco1)Sc1nc2ccccc2s1	0.525
O=C(c1cc(-c2ccc(Cl)cc2)nc2ccccc12)N1CCC1	-59.7
CC(C)c1ccc(/C=N/NC(=O)c2cccc(S(=O)(=O)N3CCOCC3)c2)cc1	10.1
CCCC[n+]1c2ccccc2cc2ccccc21.[I-]	-32.9
CC1(C)c2[nH]c3ccccc3c2C[C@@H]2C(=O)N(Cc3ccccc3Cl)C(=O)N21	15.4
COc1ccccc1N1CCN(C2CCN(C(=O)COc3ccccc3)CC2)CC1	-25.4
COc1ccc(C(C)(C)C)cc1NC(=O)c1cc(S(=O)(=O)N(C)C)ccc1N1CCCC1	-60
COc1ccc(-n2c(=S)[nH]c3ncccc3c2=O)cc1	7.98
COCCn1c(SCCCC(=O)c2ccc(Br)cc2)nnc1-c1ccncc1	-60.7
COc1cccc(CN2CCC(n3nccc3NC(=O)CCCc3ccccc3)CC2)c1	-71.3
Cn1c(=O)c2[nH]c(N=Nc3ccc(N)cc3N)nc2n(C)c1=O	28.7
O=C(NCc1cccs1)c1cccn2c(=O)c3sccc3nc12	-7.79
Cn1cc(CN2CCC(n3nccc3NC(=O)C3CCCC3)CC2)cn1	12.6

SMILES	hERG current change (%, negative = inhibition) at 10uM [%]
CCC(=O)C(C#N)(c1ccc(OC)c(OC)c1)C(C)C (stereo not drawn)	-7.65
OC1C2(Cc3ccccc3)CN3CCN(C2)CC1(Cc1ccccc1)C3 (stereo not drawn)	-1.47
CCn1c(COc2ccc(=O)n(-c3ccccc3)n2)nnc1SCc1ccccc1	-48.2
O=C(Nc1nc2ccccc2[nH]1)c1ccc(OC(F)F)cc1	-11
O=C(CSc1nc2ccccc2n1Cc1ccccc1)N/N=C/c1ccco1	-60.7
COC(=O)C1=C(c2ccc(C(C)=O)cc2)C[C@@H]2CC[C@H]1N2C(=O)N1CCC(O)(c2ccc(Cl)cc2)CC1	-73.6
O=C1C=C(c2ccc(CO)cc2)C[C@@H](c2ccc3c(c2)OCO3)C1	-44.3
Cn1nnnc1SCCNCc1ccccc1OCc1ccccc1	-9.36
CCc1ccc2[nH]cc(C(=O)OCCOC)c(=O)c2c1	4.42
CCC(C(=O)NCc1ccco1)n1nc(C)c2c(C)n(-c3ccccc3)nc2c1=O (stereo not drawn)	-8.91
O=S1(=O)c2ccccc2N=NN1Cc1ccc(Cl)cc1	16.1
C=CCN1C(=O)C(Cc2ccccc2)SC1=Nc1ccc(C(=O)O)cc1 (stereo not drawn)	-3.37
COc1ccc(CNc2nc3nc(-c4ccccc4)cc(=O)n3[nH]2)cc1OC	-13.1
CC(C)C(=O)NN(C(=O)c1ccccc1)c1ccccc1	20.4
Cc1cccc2nc(CSc3nc4[nH]ncc4c(=O)n3-c3cccc(Cl)c3)cc(=O)n12	-23.3
Cc1cc(Cl)cc(Br)c1OCCNCC(C)O (stereo not drawn)	-18.7
COc1ccc(NC(=O)N2CCc3ccccc3C2)cc1OC	11.3
CCN1CCc2c(sc3c2c(NCc2ccco2)nc2nnnn23)C1	-73.6
COc1ccc(NC(=O)c2cc(S(=O)(=O)N(C)C)ccc2N2CCCC2)cc1Cl	12.7
COCCCN=Cc1c(C)[nH]n(-c2ccc(Br)cc2Br)c1=O	20.4
CCOc1cccc(CN2CCCC(C(=O)Nc3cccc(-n4cccn4)c3)C2)c1 (stereo not drawn)	-56.3
Cc1ccc(S(=O)(=O)N2CCCN(C(=O)c3ccc(-n4cccn4)cc3)CC2)cc1	-74.2

SMILES	hERG current change (%, negative = inhibition) at 10uM [%]
O=C(CN1C(=O)c2ccccc2C1=O)NN1C(=O)c2ccccc2C1=O	1.18
Cc1ccc(CNC(=O)C2CCC(=O)N(CCc3ccccn3)C2)s1 (stereo not drawn)	2.53
O=C(OCn1ncc(Br)c(Br)c1=O)c1ccc(F)cc1	-51.4
Cn1c(N2CCOCC2)c(C#N)c2ccccc21	-3.19
O=C(c1ccc2nc(N3CCOCC3)sc2c1)N1CCC(Cc2ccccc2)CC1	-63.2
O=C1CC(Sc2nnc(-c3ccccc3)o2)C(=O)N1c1ccccc1 (stereo not drawn)	3.12
C=CCOc1c(CNc2ccc3[nH]c(=O)[nH]c3c2)cccc1OC	10.1
CCN(CC)CCNc1nc(-c2ccccc2)c2c(c1C#N)CC(C)(C)OC2	-66.4
O=C(/C=C/c1ccccc1Cl)NCc1ccccc1	10.2
Cc1cc(C)c(C#N)c(SCc2ccccc2C)n1	17.7
CC1CCCN(CCCNC(=O)c2coc3nc4ccccc4nc23)C1 (stereo not drawn)	-5.67
CC(C)n1c2ccccc2c2cc([N+](=O)[O-])ccc21	16.1
CCN(CCn1cccn1)C(=O)c1cc(COc2ccc(F)cc2Cl)on1	-15.4
CC(C)N1CCc2c(sc(NC(=O)c3ccc(C(=O)c4ccccc4)cc3)c2C(N)=O)C1.Cl	-38.2
Cc1cnc(NC(=O)C2(c3ccccc3)CC2)s1	7.07
Cc1ccc(CNC(=O)CCC2CCCN(C(=O)CCC(F)(F)F)C2)o1 (stereo not drawn)	3.62
COc1cccc(CN2CCCC(C(=O)c3ccccc3SC)C2)c1O (stereo not drawn)	-77.5
O=C1CSC(c2ccc([N+](=O)[O-])cc2)N1C1CCCCC1 (stereo not drawn)	-47.4
O=C(c1cc(-c2ccc(Br)cc2)nc2ccccc12)N1CCC1	-44.4
COc1ccc2c(c1)cc1n2CCN=C1NN.Cl.O	2.89
Cc1nonc1CC(=O)N1CCCC(C(=O)c2ccc(Cl)cc2)C1 (stereo not drawn)	-8.66
CCCNc1nc(Nc2ccc(C)cc2)nc(N2CCCC2)n1	-30.6

SMILES	hERG current change (%, negative = inhibition) at 10uM [%]
O=C(NCc1cccc(Cl)c1)c1ccc(CS(=O)Cc2ccc(Cl)cc2)o1 (stereo not drawn)	-62.1
CCCC(C)NC(=O)Cc1ccccc1[N+](=O)[O-] (stereo not drawn)	2.52
Cl.OC(CNCc1ccncc1)c1ccccc1 (stereo not drawn)	6.97
Cc1ccc(Cn2c(Sc3ncccn3)nc3c2c(=O)[nH]c(=O)n3C)cc1	-5.24
O=C(CCOc1ccccc1)Nc1ccnn1C1CCN(CCc2ccccc2)CC1	-65.1
O=C1NCN(c2ccccc2)C12CCNCC2	3.05
CCOc1ccc(CC(=O)Nc2cccc(-c3ccc4nnc(C)n4n3)c2)cc1	-51.1
COc1ccccc1-n1cc(CN2CCN(CC=C(C)C)C(CCO)C2)cn1 (stereo not drawn)	-13.7
O=C(CC1SC(=Nc2ccc3c(c2)OCCO3)NC1=O)Nc1ccc(F)cc1F (stereo not drawn)	8.62
COc1ccc(N2C(=O)C3C4C=CC(CC4)C3C2=O)c([N+](=O)[O-])c1 (stereo not drawn)	-5.27
CC(=O)c1ccc(OCC(O)CN2CCC(C)CC2)cc1.Cl (stereo not drawn)	-31.6
Cc1csc(NC(=O)CN2CCCCCC2)n1.O=C(O)C(=O)O	14.3
Cc1ccc(C)c(CN2C(=O)CSc3ccc(C(=O)NCCN4CCOCC4)cc32)c1	14.6
COc1ccc(NC(=O)C(=O)NCCN2CCN(C(=O)c3ccc(C(C)(C)C)cc3)CC2)cc1	-2.54
O=C(CN1CCN(Cc2ccc3c(c2)OCO3)CC1)N1CCc2[nH]c3ccc(F)cc3c2C1	-62.8
CCC(C)(C)NC(=O)C(c1ccccc1)N(Cc1cccs1)C(=O)Cn1nnc2ccccc21 (stereo not drawn)	7.58
O=C(C1CC(=O)N(c2ccccc2)C1)N1CCC(c2nc3ccccc3[nH]2)CC1 (stereo not drawn)	9.08
CC1(C(=O)OCC(=O)Nc2cccc(S(=O)(=O)NC3=NCCCCC3)c2)CC1(Cl)Cl (stereo not drawn)	10.7
Cc1cc(C)cc(C(=O)OCC(=O)Nc2ncccn2)c1	-0.75
Cc1ccc(-c2nc(N)n(S(C)(=O)=O)n2)cc1	7.05
CC1(C(=O)OCc2cc(=O)n3cc(Br)ccc3n2)CC1(Cl)Cl (stereo not drawn)	-54.3
